Source: PubChem BioAssay (Tox21)
Records with an inconclusive call do not appear. Activity calls are given as the source filed them. Unless noted, calls follow the shape of the full dose curve.

How the values were obtained:
[1] = Nuclear factor erythroid 2-related factor 2/antioxidant responsive element (Nrf2/ARE) small molecule agonists: qHTS cell viability counter screen in human keratinocytes (AID 1919968; active = well fitted curve in the direction sought with a large enough effect in the repeat runs; an effect the other way counts as inactive or inconclusive; also: nearly all actives have a fitted effect of over 55% in size; also: potency is read from the fitted curve at half-maximal effect)
In short: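 Seed 1,500 KeratinoSens cells per well, then incubate 5 h at 37 C/5% CO2. Add compounds in DMSO and incubate 23 h. Add CellTiter-Fluor, wait 1 h and read fluorescence.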

[2] = biological target: Gonadotropin-releasing hormone receptor (Homo sapiens) (UniProt P30968); experiment: Human gonadotropin-releasing hormone receptor (GnRHR) small molecule agonists, calcium flux assay in GnRHR-HEK293 cells (AID 1920063); also: nearly all actives have a fitted effect of over 35% in size
Chain of Gonadotropin-releasing hormone receptor (Homo sapiens) (P30968 whole entry, looked up): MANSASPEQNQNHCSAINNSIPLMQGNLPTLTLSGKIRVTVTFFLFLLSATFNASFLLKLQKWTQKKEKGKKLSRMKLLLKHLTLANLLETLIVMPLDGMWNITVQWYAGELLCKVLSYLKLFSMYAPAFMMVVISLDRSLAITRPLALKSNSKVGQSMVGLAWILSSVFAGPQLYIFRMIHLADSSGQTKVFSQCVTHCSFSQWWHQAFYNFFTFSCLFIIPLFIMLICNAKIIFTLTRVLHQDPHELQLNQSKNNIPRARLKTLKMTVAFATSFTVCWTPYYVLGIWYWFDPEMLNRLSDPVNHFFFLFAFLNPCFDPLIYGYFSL
In short: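 Cells: HEK293 stably expressing human GnRHR. Steps: overnight (18 h) culture, 1 h calcium dye loading at 37 C, compound addition, kinetic fluorescence read at 480/540 nm. Each compound tested at 15 concentrations in triplicate.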

[3] = biological target: KiSS-1 receptor (Homo sapiens) (UniProt Q969F8); experiment: Human kisspeptin (KISS1R) small molecule agonists, calcium flux assay in KISS1R-HEK293 cells (AID 1920064; active = well fitted curve in the direction sought with a large enough effect in the repeat runs; an effect the other way counts as inactive or inconclusive)
Chain of KiSS-1 receptor (Homo sapiens) (Q969F8 whole entry, looked up): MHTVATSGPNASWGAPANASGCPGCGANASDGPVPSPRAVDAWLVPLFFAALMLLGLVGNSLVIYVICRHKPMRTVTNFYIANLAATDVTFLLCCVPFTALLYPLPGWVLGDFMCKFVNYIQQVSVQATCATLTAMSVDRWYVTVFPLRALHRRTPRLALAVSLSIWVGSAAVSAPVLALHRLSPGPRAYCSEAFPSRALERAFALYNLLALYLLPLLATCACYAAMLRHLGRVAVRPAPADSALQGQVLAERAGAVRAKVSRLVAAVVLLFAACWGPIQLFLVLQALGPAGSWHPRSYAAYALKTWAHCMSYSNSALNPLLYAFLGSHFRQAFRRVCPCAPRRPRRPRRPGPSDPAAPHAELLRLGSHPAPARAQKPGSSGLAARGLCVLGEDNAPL
In short: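 Cells plated and incubated 18 h; dye added, 1 h at 37 C; compounds in DMSO pinned in; signal read at 480/540 nm every second for 3 min. Each compound tested at 15 concentrations in triplicate.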

[4] = G protein-coupled receptor (GPCR) small molecule agonists, calcium flux assay: HEK293 wild type cell line counter screen (AID 1920065)
In short: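 Counter-screen of the Tox21 10K library for non-specific calcium release: dye-loaded cells received compounds in DMSO and were monitored by kinetic fluorescence (480/540 nm, 3 min). Fifteen concentrations, run in triplicate.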

[5] = p53 small molecule agonists, cell-based qHTS assay with human liver microsomes (AID 1963577);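 also: p53 response element beta-lactamase reporter cells with liver microsomes plus NADPH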
In short: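 With metabolic activation: human liver microsomes (0.5 mg/mL final) plus NADPH (0.5 mg/mL final) added alongside compounds to p53RE-bla cells; 16 h 37 C exposure; beta-lactamase read by LiveBLAzer fluorescence.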

[6] = p53 small molecule agonists, cell-based qHTS assay with rat liver microsomes (AID 1963578)
In short: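 Metabolic activation by rat liver microsomes and NADPH, each 0.5 mg/mL final, added right after compounds to p53RE-bla reporter cells (4,000/well, plated 5 h earlier). 16 h at 37 C, then LiveBLAzer substrate for 2 h at room temperature in the dark; fluorescence read-out.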

[7] = p53 small molecule agonists, cell-based qHTS assay with human liver microsomes: qHTS cell viability counter screen (AID 1963579); also: nearly all actives have a fitted effect of over 45% in size
In short: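 Metabolic activation used human liver microsomes and NADPH, both 0.5 mg/mL final, over 16 hours at 37 C on p53RE-bla cells (4,000/well). Cytotoxicity measured by CellTiter-Glo luminescence, 30 min at room temperature.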

[8] = p53 small molecule agonists, cell-based qHTS assay with rat liver microsomes: qHTS cell viability counter screen (AID 1963580); also: nearly all actives have a fitted effect of over 45% in size
In short: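 p53RE-bla HCT-116 cells were exposed 16 h at 37 C to compounds with rat liver microsomes (0.5 mg/mL) and NADPH (0.5 mg/mL). Viability was measured in the same wells as ATP content by CellTiter-Glo luminescence.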

[9] = p53 small molecule agonists, cell-based qHTS assay: qHTS cell viability counter screen (AID 1963581); also: nearly all actives have a fitted effect of over 45% in size
In short: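 Cells: HCT-116 with p53 response element-driven beta-lactamase. Treatment: 16 h, 37 C, compounds in DMSO. Read: CellTiter-Glo luminescence after 30 min RT.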

[10] = cAMP Responsive Elements (CRE) small molecule antagonists, cell-based qHTS assay (AID 1963591; active = well fitted inhibition curve with a large enough effect in the signal ratio in the repeat runs, not every such curve was filed as active; the % refers to the signal ratio)
In short: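 Antagonist mode: test compounds are co-incubated with the adenylyl cyclase activator NKH477 (0.25 uM final) on CRE-bla HEK293T cells for 3 h at 37 °C, followed by LiveBLAzer substrate loading.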

[11] = biological target: Beta-2 adrenergic receptor (Homo sapiens) (UniProt P07550); experiment: Adrenergic beta2 receptor (ADRB2) small molecule antagonists, cell-based qHTS assay (AID 1963592); also: series mostly up to about 92 µM; nearly all actives have a fitted effect of over 50% in size
Chain of Beta-2 adrenergic receptor (Homo sapiens) (P07550 whole entry, looked up): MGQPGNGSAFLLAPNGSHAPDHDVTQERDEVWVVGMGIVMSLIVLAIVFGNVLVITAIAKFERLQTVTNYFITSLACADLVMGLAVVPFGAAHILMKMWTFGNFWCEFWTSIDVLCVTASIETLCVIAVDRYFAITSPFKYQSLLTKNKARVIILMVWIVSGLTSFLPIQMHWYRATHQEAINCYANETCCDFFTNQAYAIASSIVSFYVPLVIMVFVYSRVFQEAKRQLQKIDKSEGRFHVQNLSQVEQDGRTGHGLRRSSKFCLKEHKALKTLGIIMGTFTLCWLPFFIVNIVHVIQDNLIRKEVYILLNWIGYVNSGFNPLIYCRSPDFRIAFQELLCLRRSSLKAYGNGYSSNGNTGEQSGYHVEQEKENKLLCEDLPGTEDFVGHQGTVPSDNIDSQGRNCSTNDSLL
In short: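 Cells (CHO, stable ADRB2 overexpression) incubated 18-20hr at 37C; compounds added from DMSO; agonist mix (1nM isoproterenol, 100uM IBMX, 25uM Ro-20-1724) added; 0.5hr RT; d2-cAMP and anti-cAMP-cryptate added; 1hr RT; 665/615 nm read.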

[12] = biological target: D(2) dopamine receptor (Homo sapiens) (UniProt P14416); experiment: Dopamine D2 receptor (DRD2) small molecule agonists, cell-based qHTS assay (AID 1963594); also: nearly all actives have a fitted effect of over 35% in size
Chain of D(2) dopamine receptor (Homo sapiens) (P14416 whole entry, looked up): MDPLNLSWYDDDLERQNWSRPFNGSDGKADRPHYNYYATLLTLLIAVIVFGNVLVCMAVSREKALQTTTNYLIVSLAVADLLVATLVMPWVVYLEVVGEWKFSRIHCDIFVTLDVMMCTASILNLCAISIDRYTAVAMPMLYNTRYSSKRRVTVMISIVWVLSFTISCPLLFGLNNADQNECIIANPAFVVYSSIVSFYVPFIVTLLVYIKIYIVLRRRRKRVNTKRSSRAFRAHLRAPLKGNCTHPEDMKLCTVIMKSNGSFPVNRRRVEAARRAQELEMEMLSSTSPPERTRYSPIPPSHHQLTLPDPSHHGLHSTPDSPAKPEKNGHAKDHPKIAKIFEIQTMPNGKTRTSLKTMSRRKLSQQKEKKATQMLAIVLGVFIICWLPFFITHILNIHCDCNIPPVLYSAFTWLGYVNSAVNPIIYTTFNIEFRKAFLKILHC
In short: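 HEK293 cells stably expressing human DRD2, pre-treated with PDE inhibitor Ro20-1724 (0.1 mM final) and compound 10 min at room temperature, then stimulated with NKH477 (200nM […]) for 30 min. cAMP read by HTRF (665/620 nm).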

[13] = biological target: D(2) dopamine receptor (Homo sapiens) (UniProt P14416); experiment: Dopamine D2 receptor (DRD2) small molecule antagonists, cell-based qHTS assay (AID 1963595; active = well fitted inhibition curve with a large enough effect in the signal ratio in the repeat runs, with a control signal flat; the % refers to the signal ratio)
In short: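 DRD2-HEK293; 0.1 mM Ro20-1724; cpd 10 min RT; NKH477 200 nM + quinpirole 12 nM, 30 min RT; HTRF cAMP (cAMP-d2/anti-cAMP cryptate), 665/620 nm ratio after 1 h.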

[14] = p53 small molecule agonists, cell-based qHTS assay (AID 1963582; active = well fitted activation curve with a large enough effect in the signal ratio in the repeat runs, not every such curve was filed as active; the % refers to the signal ratio)
In short: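 Quantitative HTS in p53RE-bla cells: after a 5 h settling period, compounds delivered in DMSO were left on cells for 16 h at 37 C, and reporter induction was measured as fluorescence following 2 h substrate loading.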

[15] = biological target: Muscarinic acetylcholine receptor M1 (Homo sapiens) (UniProt P11229); experiment: Cholinergic receptor muscarinic 1 (CHRM1) small molecule antagonists, cell-based qHTS assay (AID 1963588); also: nearly all actives have a fitted effect of over 40% in size
Chain of Muscarinic acetylcholine receptor M1 (Homo sapiens) (P11229 whole entry, looked up): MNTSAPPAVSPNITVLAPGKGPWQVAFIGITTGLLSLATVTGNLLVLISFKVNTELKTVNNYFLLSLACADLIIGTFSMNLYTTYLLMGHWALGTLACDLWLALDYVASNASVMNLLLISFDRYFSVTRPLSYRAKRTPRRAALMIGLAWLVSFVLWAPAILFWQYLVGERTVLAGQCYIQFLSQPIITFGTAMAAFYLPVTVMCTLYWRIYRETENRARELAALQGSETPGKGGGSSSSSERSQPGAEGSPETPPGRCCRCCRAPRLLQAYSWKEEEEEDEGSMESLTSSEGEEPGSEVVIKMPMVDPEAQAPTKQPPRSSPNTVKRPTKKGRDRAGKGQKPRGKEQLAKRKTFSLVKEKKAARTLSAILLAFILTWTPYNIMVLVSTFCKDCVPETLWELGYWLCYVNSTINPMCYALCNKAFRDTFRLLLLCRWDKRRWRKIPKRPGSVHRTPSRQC
In short: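 CHRM1-CHO calcium-flux assay, antagonist mode. Cells were seeded 18 h, dye-loaded 1 h at 37 C and given compound for 5 min at RT, then acetylcholine was added at 50nM. FDSS fluorescence was read 3 min; 15 concentrations, three runs.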

[16] = biological target: Muscarinic acetylcholine receptor M1 (Homo sapiens) (UniProt P11229); experiment: Cholinergic receptor muscarinic 1 (CHRM1) small molecule agonists, cell-based qHTS assay (AID 1963589); also: nearly all actives have a fitted effect of over 35% in size
In short: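 Agonist-mode qHTS in CHO cells stably carrying human muscarinic M1. Intracellular calcium is tracked by fluorescence every second after compound transfer; each compound runs at 15 concentrations in three independent runs.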

[17] = cAMP Responsive Elements (CRE) small molecule agonists, cell-based qHTS assay (AID 1963590)
In short: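 Agonist mode qHTS in CRE-bla HEK 293T cells: compounds dosed from DMSO for 3 h at 37 C/5% CO2, followed by LiveBLAzer B/G FRET substrate for 2 h at room temperature.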

[18] = biological target: Beta-2 adrenergic receptor (Homo sapiens) (UniProt P07550); experiment: Adrenergic beta2 receptor (ADRB2) small molecule agonists, cell-based qHTS assay (AID 1963593);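 also: CHO cells stably overexpressing human ADRB2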
In short: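 CHO cells stably over-expressing ADRB2 were plated overnight at 37C, then dosed with compounds plus a stimulation mix containing 100uM IBMX and 25uM Ro-20-1724 for 0.5hr at room temperature. cAMP was measured by HTRF competition, 1hr.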

[19] = biological target: 5-hydroxytryptamine receptor 2A (Homo sapiens) (UniProt P28223); experiment: 5-hydroxytryptamine receptor 2A (HTR2A) small molecule antagonists, cell-based qHTS assay (AID 1963586); also: nearly all actives have a fitted effect of over 45% in size; also: potency is read from the fitted curve at half-maximal effect
Chain of 5-hydroxytryptamine receptor 2A (Homo sapiens) (P28223 whole entry, looked up): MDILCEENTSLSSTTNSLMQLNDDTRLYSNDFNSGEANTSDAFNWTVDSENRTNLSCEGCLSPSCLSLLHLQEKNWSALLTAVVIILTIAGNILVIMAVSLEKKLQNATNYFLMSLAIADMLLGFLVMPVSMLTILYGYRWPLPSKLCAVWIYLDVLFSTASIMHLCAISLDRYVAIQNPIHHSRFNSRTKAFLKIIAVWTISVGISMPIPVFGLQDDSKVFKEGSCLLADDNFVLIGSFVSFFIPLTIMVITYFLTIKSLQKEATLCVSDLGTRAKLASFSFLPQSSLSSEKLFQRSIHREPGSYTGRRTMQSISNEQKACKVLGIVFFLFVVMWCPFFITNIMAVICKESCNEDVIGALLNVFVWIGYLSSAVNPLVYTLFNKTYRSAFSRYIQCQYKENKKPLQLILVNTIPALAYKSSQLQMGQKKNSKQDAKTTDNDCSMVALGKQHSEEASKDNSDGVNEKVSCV
In short: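 Antagonist-mode intracellular calcium assay: DOI (4 nM) added after 5 min compound pre-incubation at room temperature to dye-loaded HTR2A-CHO cells. Fluorescence followed for 3 min, sampled every second.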

[20] = biological target: 5-hydroxytryptamine receptor 2A (Homo sapiens) (UniProt P28223); experiment: 5-hydroxytryptamine receptor 2A (HTR2A) small molecule agonists, cell-based qHTS assay (AID 1963587); also: nearly all actives have a fitted effect of over 30% in size; also: potency is read from the fitted curve at half-maximal effect
In short: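 CHO cells stably expressing human HTR2A, plated 18 h, loaded with calcium dye 1 h at 37 C. Agonist mode: compounds added and intracellular calcium fluorescence recorded kinetically for 2 min at 1 sec intervals.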
% is scaled to controls: 0 for no effect and ±100 for the full control effect.

CN1C[C@@H]2C[C@H]1CN2c1cc2c(cc1F)c(=O)c(C(=O)O)cn2C1CC1
inactive: activity change, negative = cytotoxicity [1] -0.599% [at 19 µM] | activity change [2] -0.0937% [at 11.8 µM, active compounds read high] | activation [3] -1.39% [at 15.8 µM] | activation [4] 0.573% [at 11.8 µM] | activation [5] 9.29% [at 13.5 µM] | activation [6] 1.2% [at 13.6 µM] | activity change, negative = cytotoxicity [7] 13.7% [at 13.5 µM] | activity change, negative = cytotoxicity [8] 4.47% [at 13.5 µM] | activity change, negative = cytotoxicity [9] 10.7% [at 13.5 µM] | activity change, negative = inhibition [10] 13.7% [at 18.9 µM] | activity change, negative = inhibition [11] -1.81% [at 19 µM] | activation [12] 2.8% [at 19 µM] | activity change, negative = inhibition [13] -0.654% [at 18.9 µM]

Nc1ccc(S(=O)(=O)Nc2ccccn2)cc1
inactive: Potency [1] | Potency [2] | outcome [3] | outcome [4] | Potency [5] | Potency [6] | Potency [7] | Potency [8] | Potency [9] | Potency [14] | Potency [15] | Potency [16] | Potency [17] | Potency [10] | Potency [11] | Potency [18] | Potency [12] | Potency [13]

CC(C)NNC(=O)c1ccncc1
inactive: Potency [1] | Potency [2] | outcome [3] | outcome [4] | Potency [5] | Potency [6] | Potency [7] | Potency [8] | Potency [9] | Potency [14] | Potency [17] | Potency [10] | Potency [11] | Potency [18] | Potency [12] | Potency [13]

CCC(O)C(C)(C)C (stereo not given)
inactive: Potency [1] | Potency [2] | outcome [3] | outcome [4] | Potency [5] | Potency [6] | Potency [7] | Potency [8] | Potency [9] | Potency [14] | Potency [19] | Potency [15] | Potency [16] | Potency [17] | Potency [10] | Potency [11] | Potency [12] | Potency [13]

CCC(C)c1cc([N+](=O)[O-])cc([N+](=O)[O-])c1OC(=O)OC(C)C (stereo not given)
active: Potency [1] 38600 nM
inactive: Potency [2] | outcome [3] | outcome [4] | Potency [5] | Potency [6] | Potency [7] | Potency [8] | Potency [9] | Potency [20] | Potency [15] | Potency [16] | Potency [12] | Potency [13]

c1ccc(CNc2ncnc3nc[nH]c23)cc1
inactive: Potency [1] | Potency [2] | outcome [3] | outcome [4] | Potency [5] | Potency [6] | Potency [7] | Potency [8] | Potency [9] | Potency [14] | Potency [19] | Potency [15] | Potency [16] | Potency [17] | Potency [10] | Potency [18] | Potency [13]

Cc1cc(N)c(S(=O)(=O)O)cc1Cl
inactive: Potency [1] | Potency [2] | outcome [3] | outcome [4] | Potency [5] | Potency [6] | Potency [7] | Potency [8] | Potency [14] | Potency [19] | Potency [20] | Potency [15] | Potency [16] | Potency [17] | Potency [10] | Potency [11] | Potency [13]

NC1CCN(c2cccc(Cl)n2)CC1
inactive: Potency [1] | Potency [2] | outcome [3] | outcome [4] | Potency [5] | Potency [6] | Potency [8] | Potency [9] | Potency [14] | Potency [15] | Potency [16] | Potency [10] | Potency [11] | Potency [12] | Potency [13]
active: Potency [19] 410 nM | Potency [20] 268 nM
